Assay results published in PubChem BioAssay AID602250 (The Scripps Research Institute Molecular Screening Center, 2012).
Screen size: about 360,000 compounds; about 2,200 (0.61%) were called active.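 Rule for the calls: active = inhibition above a per-plate cutoff, the plate's mean sample inhibition plus 3 SD (cut at about 24% in these data); inactive = the rest.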 Only a selection was taken, and actives are over-represented in it overall.

assay: nonselective inhibitors of ATP calcium response in CHO-K1, primary screen, counter-screen for M1 antagonist project, cell-based, Fluo-8 calcium fluorescence, full deck, 1536-well (AID 602250); settings: CHO-K1 parental, ATP-induced calcium, Fluo-8 fluorescence; at 3 µM; active compounds read high;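 note: 0% = DMSO plus EC80 ATP and 100% = DMSO alone without ATP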

Row | SMILES | inhibition
1 | CN1CCN(Cc2ccc(OC(F)(F)F)cc2)CC1 | -3.91% (inactive)
2 | CN(C)S(=O)(=O)c1cc(C(=O)N2CCC(C(=O)O)(c3ccccc3)CC2)ccc1Cl | -5.53% (inactive)
3 | OC1/C(=C/c2ccc(C(F)(F)F)cc2)N2CCC1CC2 (stereo not given) | -10.6% (inactive)
4 | CN(C)CC1Oc2ccccc2OC1(O)c1ccccc1 (stereo not given) | -2.02% (inactive)
5 | CCC(=O)OC(Cc1ccccc1)(c1ccccc1)C(C)CN(C)C (stereo not given) | 25.3% (active)
